TIM10 inh = growth inhibitors of isogenic TIM10 control yeast, primary screen, counter-screen for tim10-1 yeast inhibitor project, luminescence, uHTS; S. cerevisiae TIM10 strain growth, BacTiter-Glo luminescence, 24 h; inhibition, % at 10 µM; 1.4% of 330,000 active; AID 463195, 2010;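 active = inhibition of 40% or more at the single tested concentration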;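 note: wild-type TIM10 isogenic control strain grown at permissive 25 °C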
NALP3 yeast inh = NALP3 inflammasome inhibitors in reconstituted yeast, primary screen, luminescence, uHTS; Yeast reconstituted NLRP3/ASC/caspase-1, beta-gal luminescence, 24 h; inhibition, % at 10 µM; 0.39% of 330,000 active;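 active = inhibition of 50% or more; inactive = inhibition below 50%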
tim23-1 inh = growth inhibitors of tim23-1 mutant yeast, primary screen, luminescence, uHTS. S. cerevisiae tim23-1 growth, BacTiter-Glo luminescence, 24 h. inhibition, % at 20 µM. 1.3% of 330,000 active;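 active = growth inhibition of the mutant yeast at or above 50%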;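 note: temperature-sensitive mutant grown at 25 °C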
tim10-1 inh = growth inhibitors of tim10-1 mutant yeast, primary screen, luminescence, uHTS | inhibition, % at 20 µM | 2.2% of 330,000 active | S. cerevisiae tim10-1 ts strain growth, BacTiter-Glo, 24 h | AID 463190, 2010;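 active = inhibition of at least 40%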;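 note: mutant grown at 25 °C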
NALP1 inh = NALP1 inflammasome inhibitors in reconstituted yeast, colorimetric, S. cerevisiae, triplicate retest. S. cerevisiae NALP1/ASC/caspase-1 growth, X-gal OD620, 72 h. inhibition, % at 10 µM. 0.61% of 280,000 active; in the data active = inhibition mostly above about 24%, no sharp cut-off; inactive = mostly below about 32%
SKKanGAS inh = S. pyogenes SKKanGAS growth inhibitors in kanamycin, primary screen, streptokinase expression inhibitor project, SKKanGAS strain, BacTiter-Glo luminescence | 1.3% of 300,000 active | AID 1662, 2009 | inhibition, % at 7.5 µM | 6 h;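 active = mean replicate score, as percent of positive control median, at least 50; inconclusive = mean below 50 but one replicate at or above 50; inactive = mean and every replicate below 50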;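 note: strain carries kanamycin resistance gene driven by streptokinase promoter and grows in 40 µg/ml kanamycin; loss of luminescence reflects streptokinase promoter inhibition or plain growth inhibition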
tim10-1 conf = growth inhibitors of tim10-1 mutant yeast, confirmation, single concentration, luminescence, S. cerevisiae; 56% of 7,400 active; inhibition, % at 20 µM; S. cerevisiae tim10-1 ts strain growth, BacTiter-Glo, 24 h; shares compounds with tim10-1 inh; AID 463213, 2010;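 active = inhibition of yeast growth at or above a set limit in either of two repeat tests at 20 µM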;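 note: tim10-1 mutant grown at permissive 25 °C to find synthetic lethal compounds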
Of the large screens only hits and unclear results are named; the others gave an inactive call (follow-up assays come after a bar, where shown). Compounds with a hit are over-represented: about 4.9% of the library has one in this group of screens.

COCCn1c(-c2ccc(Br)cc2)csc1=Nc1cccnc1	tim10-1 inh 42 (no result: SKKanGAS inh) | tim10-1 conf inactive
CC/C(=N\NC(=S)Nc1cc(C)ccc1C)c1ccc(OC(F)F)cc1	tim10-1 inh 58, SKKanGAS inh 69 | tim10-1 conf 36
Cc1cc(SCc2ccc(Cl)c(Cl)c2)nc(=O)[nH]1	none
COc1ccc(Cl)cc1NC(=S)N(Cc1ccc(C(=O)O)cc1)Cc1ccc(OC)c(OC)c1	none
CCOc1cccc2sc(N(CCN(C)C)C(=O)/C=C/c3cccs3)nc12	tim10-1 inh 47 | tim10-1 conf 32
O=C(NCCCN1CCOCC1)C1CCN(S(=O)(=O)c2ccccc2)CC1	none (no result: NALP1 inh)
COc1cccc(-c2nc3ccccc3c(=O)o2)c1	tim10-1 inh 48 | tim10-1 conf 42
CCOC(=O)C1=C(c2ccccc2)O/C(=C(/C#N)C(F)(F)F)S1	tim10-1 inh 47.3 | tim10-1 conf 38.8
CC(=O)c1ccc(N2CCC(c3cc(-c4ccc(Cl)cc4Cl)n[nH]3)CC2)c([N+](=O)[O-])c1	tim10-1 inh 44, SKKanGAS inh 80 | tim10-1 conf inactive
Brc1ccc(Oc2nnnn2-c2ccccc2)cc1	tim10-1 inh 43.7 | tim10-1 conf 35.2
Cc1cc(C)cc(C(=O)O/N=C(\N)c2ccc(Br)cc2)c1	tim10-1 inh 40.4 | tim10-1 conf 31.5
CCC(C)c1ccc(NC(=S)NC(C)C2CCCO2)cc1 (stereo not given)	none
COc1ccc(NC(=S)NNc2ccc(C(=O)O)cc2)cc1	none
CN(Cc1ccco1)S(=O)(=O)c1nnc(NC(=O)c2ccccc2Cl)s1	none
Cn1cc(CN2CCC(C(=O)N3CCCCC3)CC2)c(-c2ccccc2F)n1	none
CN1CCN(CCCN2c3ccccc3Sc3ccc(C(F)(F)F)cc32)CC1	tim10-1 inh 42.0 | tim10-1 conf inactive
N#C/C(=C\C=C\c1ccccc1[N+](=O)[O-])C(=O)NCc1ccccc1	tim10-1 inh 45 | tim10-1 conf 35
CCn1nc(NC(=O)c2ccccc2)c2cc3cccc(C)c3nc21	tim10-1 inh 46 | tim10-1 conf 32
O=C(Nc1nc(-c2ccco2)c(-c2ccco2)s1)C1CC(=O)N(c2ccc3c(c2)OCCO3)C1 (stereo not given)	none
Cc1c(C(=O)c2ccc(F)cc2F)c2ccccn2c1CCC#N	none
O=C(Nc1ccncc1)c1ccc(-c2ccccc2)cc1	none
O=C1CCc2cc(S(=O)(=O)Nc3ccccc3)cc3c2N1CC3	none (no result: NALP1 inh)
CCn1c(SCC(=O)N(C)C2CCS(=O)(=O)C2)nnc1-c1ccccc1 (stereo not given)	none
COc1ccc(C(=O)O/N=C(\N)c2ccc(Cl)cc2)cc1	tim10-1 inh 44.2 | tim10-1 conf 46.4
COc1ccc(C2=NOC(Cn3nc(C(=O)NCc4ccccc4OC)cc3-c3ccccc3)C2)cc1 (stereo not given)	none (no result: NALP1 inh)
CCOC(=O)C1CCCCN1Cc1cccc(F)c1 (stereo not given)	none
CCCNC(=O)C12CCC(C)(c3nc4cc(C)c(C)cc4nc31)C2(C)C (stereo not given)	tim10-1 inh 41.9 (no result: SKKanGAS inh) | tim10-1 conf inactive
CCOC(=O)c1ccc(NC(=O)c2nc(S(=O)(=O)Cc3ccccc3)ncc2Cl)cc1	tim10-1 inh 55, SKKanGAS inh 82 | tim10-1 conf inactive
O=S(=O)(c1ccc(Cl)nc1)N1CCCC1	none (no result: NALP1 inh, SKKanGAS inh)
CSCc1ccc(C(=O)NCCSc2ccc(Br)cc2)cc1	none
CC(NC(=O)c1cccc(S(=O)(=O)N(C)c2ccccc2)c1)c1cccnc1 (stereo not given)	none (no result: NALP1 inh, SKKanGAS inh)
CCc1nnc(NC(=O)c2csc3c2CCC(C)C3)s1 (stereo not given)	none
CN(C)CCNC(=O)c1ccc2c(=O)n(Cc3ccc(Cl)cc3)c(=S)[nH]c2c1	tim10-1 inh 45 | tim10-1 conf inactive
O=C(O)C1CC(c2ccccc2)=Nc2ccccc2S1 (stereo not given)	none
O=C(Nc1ccc(Cl)cc1)c1ccc2ncsc2c1	none
COCCNC(=S)N/N=C(\C)c1ccc(O)cc1	none
CCc1c(C)[nH]n(-c2nc(-c3ccccc3)cs2)c1=O	tim10-1 inh 50 | tim10-1 conf 31
CCc1nc2ccc(C(=O)NCCc3ccc(OC)cc3)cc2nc1CC	tim10-1 inh 40.5 | tim10-1 conf inactive
CC(=O)Nc1cccc(NC(=O)CSc2ccc(-c3ccco3)nn2)c1	none
CCn1c(-c2cc(-c3cccc(OC)c3)nc3ccccc23)n[nH]c1=S	tim10-1 inh 42.7 | tim10-1 conf inactive
COc1cccc(NC(=S)Nc2cccc3ccccc23)c1	tim10-1 inh 55.3 | tim10-1 conf inactive
O=C(COC(=O)c1ccccc1OCc1ccccc1Cl)NCC1CCCO1 (stereo not given)	none (no result: NALP1 inh, SKKanGAS inh)
CN(C)c1ccc(/C=N/NC(=O)c2ccccc2)cc1	none
Cc1ccc(Nc2ncccc2C(=O)O)cc1C	none
Cc1cc(C(=O)Cn2nc(C(=O)O)c3ccccc3c2=O)c(C)n1-c1ccccc1	tim10-1 inh 42 | tim10-1 conf inactive
O=C(CN1C(=O)/C(=C\C=C\c2ccccc2)SC1=S)Nc1ccc(F)cc1	tim10-1 inh 40 | tim10-1 conf inactive
O=C(COC(=O)c1cccc(F)c1)NC(=O)NCc1ccccc1	none (no result: NALP1 inh, SKKanGAS inh)
COc1ccc(OC)c(NC(=O)c2cccc3c2C(=O)N(C2CCCCC2)C3)c1	tim10-1 inh 53.8 | tim10-1 conf inactive
Cc1ccc(C(NC(=O)Nc2ccccn2)C(Cl)(Cl)Cl)cc1F (stereo not given)	none
COc1ccc(-c2[nH]ncc2-c2ccc3c(c2)OCCO3)c(O)c1	tim10-1 inh 40 | tim10-1 conf inactive
O=C(NC1CCCc2ccccc21)C1CCN(S(=O)(=O)c2ccccc2)CC1 (stereo not given)	tim10-1 inh 40.1 | tim10-1 conf inactive
C/C(=N\OC(=O)NC(C)C)c1sc(-c2ccc(Cl)cc2)nc1C	tim10-1 inh 45.0 | tim10-1 conf 41.8
